# Read-outs that look alike come from different tables or passages of the source.
# Experiments:
# PKN1 = conditions: read-out: apparent Kd, n = 1
# PLK4 = conditions: read-out: apparent Kd, n = 1
substance,measurement,setting,value
Lestaurtinib,potency estimated from few doses,"PKN1; compound concentrations:100 nM and 1000 nM (sheet 'Lestaurtinib' of Supplementary Table 1),run:Lestaurtinib_02766_R2,Plate:MR027",582 nM
same,potency estimated from few doses,"PKN1; compound concentrations:100 nM and 1000 nM (sheet 'Lestaurtinib' of Supplementary Table 1),run:Lestaurtinib_02766_R3,Plate:MR027",483 nM
same,potency estimated from few doses,"PKN1; compound concentrations:100 nM and 1000 nM (sheet 'Lestaurtinib' of Supplementary Table 1),run:Lestaurtinib_02768_R1,Plate:MR028",403 nM
same,potency estimated from few doses,"PKN1; compound concentrations:100 nM and 1000 nM (sheet 'Lestaurtinib' of Supplementary Table 1),run:Lestaurtinib_02768_R2,Plate:MR028",488 nM
same,potency estimated from few doses,"PKN1; compound concentrations:100 nM and 1000 nM (sheet 'Lestaurtinib' of Supplementary Table 1),run:Lestaurtinib_02768_R3,Plate:MR028",424 nM
same,potency estimated from few doses,"PKN1; compound concentrations:100 nM and 1000 nM (sheet 'Lestaurtinib' of Supplementary Table 1),run:Lestaurtinib_02795_R1,Plate:MR022",453 nM
same,potency estimated from few doses,"PKN1; compound concentrations:100 nM and 1000 nM (sheet 'Lestaurtinib' of Supplementary Table 1),run:Lestaurtinib_02795_R2,Plate:MR022",443 nM
same,potency estimated from few doses,"PKN1; compound concentrations:100 nM and 1000 nM (sheet 'Lestaurtinib' of Supplementary Table 1),run:Lestaurtinib_02795_R3,Plate:MR022",422 nM
same,potency estimated from few doses,"PKN1; compound concentrations:100 nM and 1000 nM (sheet 'Lestaurtinib' of Supplementary Table 1),run:Lestaurtinib_02802_R1,Plate:MR029",473 nM
same,potency estimated from few doses,"PKN1; compound concentrations:100 nM and 1000 nM (sheet 'Lestaurtinib' of Supplementary Table 1),run:Lestaurtinib_02802_R2,Plate:MR029",433 nM
same,potency estimated from few doses,"PKN1; compound concentrations:100 nM and 1000 nM (sheet 'Lestaurtinib' of Supplementary Table 1),run:Lestaurtinib_02802_R3,Plate:MR029",181 nM
same,potency estimated from few doses,"PKN1; compound concentrations:100 nM and 1000 nM (sheet 'Lestaurtinib' of Supplementary Table 1),run:Lestaurtinib_03172_R1,Plate:MR031",435 nM
same,potency estimated from few doses,"PKN1; compound concentrations:100 nM and 1000 nM (sheet 'Lestaurtinib' of Supplementary Table 1),run:Lestaurtinib_03172_R3,Plate:MR031",358 nM
same,potency estimated from few doses,"PKN1; compound concentrations:100 nM and 1000 nM (sheet 'Lestaurtinib' of Supplementary Table 1),run:Lestaurtinib_03252_R2,Plate:MR032",94.9 nM
same,potency estimated from few doses,"PKN1; compound concentrations:100 nM and 1000 nM (sheet 'Lestaurtinib' of Supplementary Table 1),run:Lestaurtinib_03260_R1,Plate:MR033",514 nM
same,potency estimated from few doses,"PKN1; compound concentrations:100 nM and 1000 nM (sheet 'Lestaurtinib' of Supplementary Table 1),run:Lestaurtinib_03260_R2,Plate:MR033",559 nM
same,potency estimated from few doses,"PKN1; compound concentrations:100 nM and 1000 nM (sheet 'Lestaurtinib' of Supplementary Table 1),run:Lestaurtinib_03260_R3,Plate:MR033",518 nM
same,potency estimated from few doses,"PLK4; compound concentrations:100 nM and 1000 nM (sheet 'Lestaurtinib' of Supplementary Table 1),run:Lestaurtinib_02339_R1,Plate:MR001",80.5 nM
same,potency estimated from few doses,"PLK4; compound concentrations:100 nM and 1000 nM (sheet 'Lestaurtinib' of Supplementary Table 1),run:Lestaurtinib_02339_R2,Plate:MR001",64.4 nM
same,potency estimated from few doses,"PLK4; compound concentrations:100 nM and 1000 nM (sheet 'Lestaurtinib' of Supplementary Table 1),run:Lestaurtinib_02339_R3,Plate:MR001",51.7 nM
same,potency estimated from few doses,"PLK4; compound concentrations:100 nM and 1000 nM (sheet 'Lestaurtinib' of Supplementary Table 1),run:Lestaurtinib_02364_R2,Plate:MR002",202 nM
same,potency estimated from few doses,"PLK4; compound concentrations:100 nM and 1000 nM (sheet 'Lestaurtinib' of Supplementary Table 1),run:Lestaurtinib_02367_R1,Plate:MR003",62.3 nM
same,potency estimated from few doses,"PLK4; compound concentrations:100 nM and 1000 nM (sheet 'Lestaurtinib' of Supplementary Table 1),run:Lestaurtinib_02367_R2,Plate:MR003",75.5 nM
same,potency estimated from few doses,"PLK4; compound concentrations:100 nM and 1000 nM (sheet 'Lestaurtinib' of Supplementary Table 1),run:Lestaurtinib_02381_R1,Plate:MR004",71 nM
same,potency estimated from few doses,"PLK4; compound concentrations:100 nM and 1000 nM (sheet 'Lestaurtinib' of Supplementary Table 1),run:Lestaurtinib_02381_R2,Plate:MR004",73.6 nM
same,potency estimated from few doses,"PLK4; compound concentrations:100 nM and 1000 nM (sheet 'Lestaurtinib' of Supplementary Table 1),run:Lestaurtinib_02381_R3,Plate:MR004",93.7 nM
same,potency estimated from few doses,"PLK4; compound concentrations:100 nM and 1000 nM (sheet 'Lestaurtinib' of Supplementary Table 1),run:Lestaurtinib_02407_R1,Plate:MR005",45.6 nM
same,potency estimated from few doses,"PLK4; compound concentrations:100 nM and 1000 nM (sheet 'Lestaurtinib' of Supplementary Table 1),run:Lestaurtinib_02407_R2,Plate:MR005",39.3 nM
same,potency estimated from few doses,"PLK4; compound concentrations:100 nM and 1000 nM (sheet 'Lestaurtinib' of Supplementary Table 1),run:Lestaurtinib_02407_R3,Plate:MR005",47.3 nM
same,potency estimated from few doses,"PLK4; compound concentrations:100 nM and 1000 nM (sheet 'Lestaurtinib' of Supplementary Table 1),run:Lestaurtinib_02422_R1,Plate:MR006",56.6 nM
same,potency estimated from few doses,"PLK4; compound concentrations:100 nM and 1000 nM (sheet 'Lestaurtinib' of Supplementary Table 1),run:Lestaurtinib_02422_R3,Plate:MR006",60.8 nM
same,potency estimated from few doses,"PLK4; compound concentrations:100 nM and 1000 nM (sheet 'Lestaurtinib' of Supplementary Table 1),run:Lestaurtinib_02437_R1,Plate:MR007",58.1 nM
same,potency estimated from few doses,"PLK4; compound concentrations:100 nM and 1000 nM (sheet 'Lestaurtinib' of Supplementary Table 1),run:Lestaurtinib_02437_R2,Plate:MR007",61.6 nM
same,potency estimated from few doses,"PLK4; compound concentrations:100 nM and 1000 nM (sheet 'Lestaurtinib' of Supplementary Table 1),run:Lestaurtinib_02437_R3,Plate:MR007",41 nM
same,potency estimated from few doses,"PLK4; compound concentrations:100 nM and 1000 nM (sheet 'Lestaurtinib' of Supplementary Table 1),run:Lestaurtinib_02438_R2,Plate:MR008",70.6 nM
same,potency estimated from few doses,"PLK4; compound concentrations:100 nM and 1000 nM (sheet 'Lestaurtinib' of Supplementary Table 1),run:Lestaurtinib_02438_R3,Plate:MR008",67.9 nM
same,potency estimated from few doses,"PLK4; compound concentrations:100 nM and 1000 nM (sheet 'Lestaurtinib' of Supplementary Table 1),run:Lestaurtinib_02443_R1,Plate:MR009",70.3 nM
same,potency estimated from few doses,"PLK4; compound concentrations:100 nM and 1000 nM (sheet 'Lestaurtinib' of Supplementary Table 1),run:Lestaurtinib_02443_R2,Plate:MR009",81 nM
same,potency estimated from few doses,"PLK4; compound concentrations:100 nM and 1000 nM (sheet 'Lestaurtinib' of Supplementary Table 1),run:Lestaurtinib_02443_R3,Plate:MR009",62.6 nM
same,potency estimated from few doses,"PLK4; compound concentrations:100 nM and 1000 nM (sheet 'Lestaurtinib' of Supplementary Table 1),run:Lestaurtinib_02473_R3,Plate:MR010",43.1 nM
same,potency estimated from few doses,"PLK4; compound concentrations:100 nM and 1000 nM (sheet 'Lestaurtinib' of Supplementary Table 1),run:Lestaurtinib_02482_R2,Plate:MR011",113 nM
same,potency estimated from few doses,"PLK4; compound concentrations:100 nM and 1000 nM (sheet 'Lestaurtinib' of Supplementary Table 1),run:Lestaurtinib_02487_R1,Plate:MR012",79.1 nM
same,potency estimated from few doses,"PLK4; compound concentrations:100 nM and 1000 nM (sheet 'Lestaurtinib' of Supplementary Table 1),run:Lestaurtinib_02487_R3,Plate:MR012",83.9 nM
same,potency estimated from few doses,"PLK4; compound concentrations:100 nM and 1000 nM (sheet 'Lestaurtinib' of Supplementary Table 1),run:Lestaurtinib_02496_R1,Plate:MR013",78.2 nM
same,potency estimated from few doses,"PLK4; compound concentrations:100 nM and 1000 nM (sheet 'Lestaurtinib' of Supplementary Table 1),run:Lestaurtinib_02496_R2,Plate:MR013",94.1 nM
same,potency estimated from few doses,"PLK4; compound concentrations:100 nM and 1000 nM (sheet 'Lestaurtinib' of Supplementary Table 1),run:Lestaurtinib_02496_R3,Plate:MR013",53.6 nM
same,potency estimated from few doses,"PLK4; compound concentrations:100 nM and 1000 nM (sheet 'Lestaurtinib' of Supplementary Table 1),run:Lestaurtinib_02566_R2,Plate:MR014",56 nM
